Giardia FBPA inh: qHTS Assay for Inhibitors of Fructose-1,6-bisphosphate Aldolase from Giardia Lamblia; A8B2U2; purified Giardia FBPA; Potency, µM (highest dose often 59.6 µM), for inactives: top-dose activity, negative = inhibition, hits mostly inhibitors; actives 0.71% (n = 290,000); AID 2451, 2010; further: potency means the concentration at half of the fitted maximal effect; on the % scale 0 is the no-effect control and ±100 the full control effect; nearly all actives have a fitted effect of over 55% in size
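Giardia FBPA (40 nM reagent) was preincubated 10 min at RT with compound (up to 57.5 uM final), then substrate plus GAPDH/TPI/NAD/arsenate coupling system with diaphorase/resazurin was added; resorufin fluorescence (525/598 nm) was read after 20 min.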
Cycloheximide cs: Cycloheximide Counterscreen for Small Molecule Inhibitors of Shiga Toxin | cell reporter, cycloheximide protein synthesis inhibition counterscreen | actives 12% (n = 300,000) | AID 2314, 2010 | max response, %; in the data active means max response mostly above about 13%, no sharp cut-off; inactive means mostly below about 14%; further: read at 38.3 µM for the half of the compounds with a filed dose; 0% is about no effect
RE007 growth inh: qHTS Assay for Inhibitors of the HIV-1 protein Vpr. S. pombe RE007 Vpr strain, BacTiter-Glo ATP luminescence, 24 h. Potency, µM (highest dose often 92.2 µM), without a hit: at the top dose activity change, negative = less growth, actives largely listed as inhibitors. actives 0.21% (n = 360,000); active means well fitted falling curve with a large enough effect; inconclusive means small, poorly fitted or top-dose-only effect; inactive means no such curve, though single readings can be large or run the other way; further: potency means the concentration at half of the fitted maximal effect; on the % scale 0 is the no-effect control and ±100 the full control effect; nearly all actives have a fitted effect of over 50% in size
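Fission yeast strain RE007, carrying one chromosomally integrated HIV-1 vpr copy, was seeded at OD 0.01 in PMG+AL medium with 23 nL pinned compound. After 24 h at 30 °C and 99% humidity, viability was read by BacTiter-Glo luminescence.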
LmPK inh: qHTS Assay for Inhibitors of Leishmania Mexicana Pyruvate Kinase (LmPK); purified LmPK, Kinase-Glo ATP luminescence, 1 h; Q27686; actives 0.37% (n = 290,000); Potency, µM (titrated, usually from 57.5 µM), without a hit: at the highest dose activity change, negative = inhibition, usual class: inhibitors; further: potency means the concentration at half of the fitted maximal effect; on the % scale 0 is the no-effect control and ±100 the full control effect
Target sequence (Q27686 whole entry, looked up): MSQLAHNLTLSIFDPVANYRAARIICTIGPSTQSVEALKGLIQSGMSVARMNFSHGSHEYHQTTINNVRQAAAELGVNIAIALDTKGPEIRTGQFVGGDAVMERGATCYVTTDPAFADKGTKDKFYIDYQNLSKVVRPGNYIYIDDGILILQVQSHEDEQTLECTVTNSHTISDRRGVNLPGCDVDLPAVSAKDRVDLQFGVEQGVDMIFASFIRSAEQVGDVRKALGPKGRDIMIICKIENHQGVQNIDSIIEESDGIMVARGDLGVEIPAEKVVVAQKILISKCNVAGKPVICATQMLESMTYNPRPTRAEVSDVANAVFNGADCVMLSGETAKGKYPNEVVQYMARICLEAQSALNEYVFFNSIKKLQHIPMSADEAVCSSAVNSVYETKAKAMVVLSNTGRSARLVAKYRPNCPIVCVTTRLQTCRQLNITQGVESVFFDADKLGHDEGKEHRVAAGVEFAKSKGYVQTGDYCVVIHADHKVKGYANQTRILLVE
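Pyruvate kinase activity monitored as ATP production (luciferase luminescence). Conditions: 0.1 nM enzyme, 0.5 mM PEP, 0.1 mM ADP, 1 h, RT; normalized against uninhibited and no-enzyme wells.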
Shiga toxin inh: A qHTS for Small Molecule Inhibitors of Shiga Toxin; Vero cells, Shiga toxin protein synthesis inhibition reporter; inhibition, % at 38.7 µM; actives 9.2% (n = 290,000); in the data active means inhibition mostly above about 28%, no sharp cut-off; inactive means mostly below about 43%; further: 0% is about no effect
Tb PYK inh: qHTS of Trypanosoma Brucei Inhibitors; TbPYK enzyme, Kinase-Glo Plus ATP luminescence, 45 min; Potency, µM (top dose mostly 76.8 µM), without a hit: at the highest dose activity, negative = inhibition, hits mostly inhibitors; actives 0.12% (n = 410,000); pyruvate kinase (Trypanosoma brucei), Q57TT1; further: potency means the concentration at half of the fitted maximal effect; on the % scale 0 is the no-effect control and ±100 the full control effect; nearly all actives have a fitted effect of over 50% in size
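Assay buffer: 50 mM TEA pH 7.2, 100 mM KCl, 10 mM MgCl2, 0.05% BSA, 0.01% Tween-20. Pyruvate kinase from T. brucei plus substrate met compound, then ADP (130 uM final). Luminescence was read post 45 min RT.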
An asterisk follows results filed as active; i = inactive; ? = inconclusive; . = not tested or not shown; + = active, no number; ! = not active in a repeat; [ ] = remark or other dose. This is one part of a sample in which hits are shown more often than they occur. Unless noted, the call rests on the fitted dose curve; in most records, active means well fitted curve in the direction sought with a large enough effect; inconclusive means small, poorly fitted or top-dose-only effect, or another doubt; inactive means no such curve, though single readings can be large; an effect the other way counts as inactive or inconclusive.

SMILES | Giardia FBPA inh | Cycloheximide cs | RE007 growth inh | LmPK inh | Shiga toxin inh | Tb PYK inh
Cc1ccc(-c2nc(CS(=O)CC(=O)NCCCN3CCN(Cc4ccccc4)CC3)c(C)o2)cc1 (configuration not stated) | 0% | 10 | 2% | 8% | -4 | 1%
CCOC(=O)C1(Cc2cccc(F)c2)CCN(C2CCOCC2)CC1 | 4% | 6 | 5% | 9% | -11 | 4%
Cc1cccc(C)c1NC(=O)C[N+](C)(C)C | -4% | . | . | . | . | .
COc1cc(CNCc2ccccn2)ccc1OCc1cccc(Cl)c1 | ? | 25* | -7% | -1% | 73 | -8%
Nc1c2c(nc3sc4c(c13)CCCC4)CCCCC2 | 1% | 71* | 15% | -25% | 130* | -13%
Cc1ccccc1NC(=O)CCCC(=O)c1ccccc1 | 8% | 16 | -3% | 1% | -5 | 3%
O=C(CSC1=N/C(=C/c2ccco2)C(=O)N1c1ccc(OC(F)F)cc1)NC1CCS(=O)(=O)C1 (configuration not stated) | -18% | 17 | 1% | -3% | 24* | 0%
O=C(Cn1ncc(N2CCOCC2)c(Br)c1=O)c1ccc(Cl)cc1 | 1% | 35* | -9% | 2% | 80* | 1%
CCc1ccc(NS(=O)(=O)c2ccc3[nH]cc(C(=O)NCC4CCCO4)c(=O)c3c2)cc1 (configuration not stated) | -5% | 27* | -9% | 5% | 128 | -2%
O=c1[nH]c(O)c(N=Nc2ccc(SC(F)F)cc2)c(=O)[nH]1 | 2% | 20* | -9% | -1% | 36 | -4%
CCOCCCNC(=O)c1ccc(OC)cc1 | 0% | 21* | 2% | -1% | 32 | 13%
O=C(CNC(=O)c1cccs1)N/N=C/c1ccc(O)cc1O | 23% | -2 | -15% | 0% | 1 | 5%
CN(CC(=O)Nc1ccc(F)cc1)C(=O)c1ccc2ccccc2n1 | . | . | 19% | . | . | 0%
COc1ccc(CCNC(=O)C2CC(c3ccc([N+](=O)[O-])cc3)=NO2)cc1 (configuration not stated) | 0% | 33* | 13% | -2% | 43* | 5%
CCCC(=O)N1CCc2cc(-c3nc(N)sc3C)ccc21 | 1% | 49* | 15% | 0% | 79* | -10%
COc1ccc(Br)c(C(=O)Nc2cc3c(cc2N2CCCCC2)n(C)c(=O)c(=O)n3C)c1 | . | . | . | . | . | -5%
CCCC(=O)NC(=S)Nc1cccc(NC(=O)c2ccc(Cl)cc2Cl)c1 | 0% | 1 | 29% | 5% | 10 | -6%
NNC(=O)CP(=O)(c1ccccc1)c1ccccc1 | . | . | 0% | . | . | 0%
COC(=O)c1sc(-c2ccc(C(C)(C)C)cc2)cc1NC(=O)c1ccccc1C(=O)O | 6% | 44* | 9% | 1% | 84* | 1%
Nc1nnc(SCc2cn3cc(Cl)ccc3n2)s1 | -3% | 28* | 5% | -5% | 84* | 0%
CCn1c2ccccc2c2cc(CN3CCN(S(C)(=O)=O)CC3)ccc21 | 2% | -1 | 1% | -1% | -9 | 3%
COc1ccc(S(=O)(=O)N(C)C[C@@H]2OCCCC[C@H](C)Oc3ccc(NC(=O)Nc4ccc(C(F)(F)F)cc4)cc3C(=O)N([C@H](C)CO)C[C@H]2C)cc1 | . | . | 12% | . | . | 6%
Cc1sc(NC(=O)/C=C/c2ccc(C(C)C)cc2)c(C#N)c1C | 8% | -1 | -5% | 7% | -6 | 5%
COc1ccc(NC(=O)CSc2nc(N)c(C(=O)Nc3ccc(N(C)C)cc3)s2)cc1 | -2% | 40 | 6% | 1% | 124* | -5%
O=C(Nc1ccc2nn(-c3ccc(Cl)cc3)nc2c1)c1cc2ccccc2o1 | . | . | . | . | . | 3%
SMILES | Giardia FBPA inh | Cycloheximide cs | RE007 growth inh | LmPK inh | Shiga toxin inh | Tb PYK inh
O=[N+]([O-])c1cccc(C(=Nc2cccc(Cl)c2)NO)c1 | -15% | -3 | -4% | 4% | -6 | 4%
COc1ccc(-c2csc(C(C)(NC(C)=O)c3ccccc3)n2)cn1 (configuration not stated) | . | . | -6% | . | . | -1%
CNC(C)C#Cc1ccc2c(=O)c3cc(C)c(C)cc3oc2c1 (configuration not stated) | . | . | -27% | . | . | 2%
CN(CCCNC(=O)c1cccc(N2CCCC2=O)c1)c1ccccc1 | -30% | 16* | -5% | -7% | 15 | -10%
CCc1ccc(CN(C)C(=O)c2cc(COc3ccc(OC)cc3Cl)on2)nc1 | -1% | 68* | -14% | -7% | 84* | -5%
CS(=O)(=O)Nc1ccc(C(=O)NCCC2=CCCCC2)cc1 | 11% | 55* | 8% | 1% | 144* | -5%
CCOC(=O)c1csc(-c2sccc2Br)n1 | -6% | 51* | ? | 16µM* | 54* | -22%
CN(C)S(=O)(=O)c1cccc(COc2cccnc2[N+](=O)[O-])c1 | -6% | -3 | 2% | 5% | 2 | -9%
N#C/C(=C\c1c(N2CCN(c3ccccc3)CC2)nc2ccccn2c1=O)C(N)=O | -13% | 28* | 4% | 1% | 50* | -25%
COc1ccccc1NC(=O)Nc1ccnn1C1CCN(C(=O)C2CCOC2)CC1 (configuration not stated) | . | . | 2% | . | . | 3%
CC(NS(=O)(=O)c1cccc(Cl)c1F)[C@H](O)c1ccccc1 (some centres not stated) | . | . | 9% | . | . | 1%
O=C(COC(=O)C1CCC1)c1c[nH]c2ccccc12 | . | . | 4% | . | . | -2%
Fc1ccc(NC(=S)N2CCc3ccccc32)cc1 | -27% | 15* | 0% | 2% | 41* | -3%
COc1ccc2cc(C(N)=O)/c(=N\NC(=O)c3ccccc3)oc2c1 | 0% | 44* | 15% | 0% | 68* | 2%
O=S(=O)(Nc1ccccn1)c1ccc(-n2cccn2)cc1 | -11% | -4 | 18% | -4% | -14 | 4%
COCC(=O)Nc1nnc(SCC(=O)NCc2cccs2)s1 | -1% | 1 | 12% | -3% | -15 | -7%
COc1ccc(NCc2cccn2-c2nnc(N3CCOCC3)s2)cc1OC | . | . | . | . | . | -8%
Oc1[nH]c2ccc(Br)cc2c1N=Nc1ccc(F)cc1 | 0% | 14 | 3% | 1% | 45 | 2%
COCCNC(=O)c1ccc2c(Cl)c3c(nc2c1)CCC3 | -2% | 46* | -27% | 4% | 77* | -4%
Fc1cccc(-c2ncc(-c3ccccc3)o2)c1 | . | . | -17% | . | . | -11%
CN(CCOc1ccccc1Cl)Cc1ccccc1 | ? | 13* | -4% | -3% | . | 30%
Cc1cccc(NC(=O)Nc2cccc(C#N)c2)n1 | 2% | 36* | 0% | -2% | 21 | 3%

Screens as filed in PubChem BioAssay.
